# High-throughput results from PubChem BioAssay.
# Most compounds without a hit are left out; they make up all but 1.4% or so of the library.
# GLD-1 TGE inh: GLD-1-TGE RNA interaction inhibition (C. elegans). purified GLD-1 + fluorescein TGE RNA, fluorescence polarization. Q17339. actives 0.44% (n = 320,000). inhibition, % at 5.96 µM;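 active = percent inhibition above a per-plate cutoff, the plate mean of test compounds plus 3 SD, cut at about 30% in these data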;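 also: 0% = DMSO wells with GLD-1 and probe and 100% = wells lacking GLD-1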
# MCL1 BIM primary: inhibitors of human MCL1 binding to BIM-BH3 peptide | inhibition, % at 10.9 µM | GST-MCL1 / FITC-Bim-BH3 fluorescence polarization | Q07820 | actives 0.68% (n = 320,000);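 active = inhibition above the mean inhibition of all tested compounds plus 3 SD, set per campaign, cut at about 40% in these data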;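 also: 0% = DMSO wells and 100% = unlabeled Bim-BH3 peptide control; higher means more loss of mP so more displacement of Bim peptide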
# BCLXL inh: blocks human Bcl-xL binding to Bim BH3 peptide; Q07817; GST-Bcl-xL / FITC-Bim BH3 peptide fluorescence polarization; inhibition, % at 10.9 µM; actives 0.7% (n = 320,000); AID 2129;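 active = inhibition above the mean of all tested compounds plus 3 SD, cutoff set per campaign, cut at about 30% in these data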;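 also: 0% = DMSO wells and 100% = unlabeled Bim-BH3 peptide competitor; inhibitors lower millipolarization by displacing the labeled peptide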
# Target sequence (Q07817 whole entry, looked up): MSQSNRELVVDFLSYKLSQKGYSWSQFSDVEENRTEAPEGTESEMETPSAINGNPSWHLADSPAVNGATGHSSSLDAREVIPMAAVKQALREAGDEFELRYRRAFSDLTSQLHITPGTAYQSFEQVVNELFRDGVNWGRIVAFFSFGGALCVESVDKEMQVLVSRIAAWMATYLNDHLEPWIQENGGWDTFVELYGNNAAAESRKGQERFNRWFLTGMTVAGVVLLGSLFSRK
# MEX-5 binding: C. elegans MEX-5 TCR-2 RNA binding activity; activity score (negative = inhibition of binding), % at 10 µM; actives 0.38% (n = 300,000); MEX-5/FITC-TCR2 RNA binding, fluorescence polarization; stronger effect = lower value;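 active = inhibition past about -25% in most replicates, and total fluorescence under double the plate's negative control median, limit read from the data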;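 also: 0% = DMSO and -100% = 5 µM competing unlabeled TCR2 RNA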
# EBV gp42 inh: blocks Epstein-Barr virus glycoprotein 42 binding | AID 1085 | actives 0.42% (n = 220,000) | Q1HVG2 | Fluorescence polarization binding assay, mP read-out | inhibition, % (tested at 21.74 µM); in the data active = inhibition above about 50%
# Target sequence (Q1HVG2 whole entry, looked up): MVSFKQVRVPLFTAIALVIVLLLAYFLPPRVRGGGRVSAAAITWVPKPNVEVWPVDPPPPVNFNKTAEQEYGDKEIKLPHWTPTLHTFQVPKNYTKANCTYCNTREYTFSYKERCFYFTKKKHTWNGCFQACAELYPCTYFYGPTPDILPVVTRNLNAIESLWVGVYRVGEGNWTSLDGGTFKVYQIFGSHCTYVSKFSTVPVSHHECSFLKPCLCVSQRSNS
# E coli Lon inh: inhibits E. coli Lon protease; P0A9M0; inhibition, % at 7.94 µM; actives 0.42% (n = 360,000); purified E. coli Lon protease, fluorescence polarization; in the data active = inhibition above about 13%, passing the limit was not always enough;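 also: 0% = enzyme with probe and DMSO and 100% = no enzyme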
# * marks the source's active call; other numbers are inactive results; . = no result shown.
SMILES,GLD-1 TGE inh,MCL1 BIM primary,BCLXL inh,MEX-5 binding,EBV gp42 inh,E coli Lon inh
NS(=O)(=O)c1cccc(NC(=O)COC(=O)Cc2ccc(S(=O)(=O)N3CCOCC3)s2)c1,.,.,.,.,.,-16.1
O=C(Nc1ccc(F)c(Cl)c1)c1ccc2sc([C@@H]3O[C@H](CO)[C@H](O)[C@H](O)[C@H]3O)nc2c1,.,.,.,.,.,8.4
Cc1ccc(NC(=O)c2cc(C(=O)c3cc(Cl)ccc3O)cn(-c3ccc(C)cc3)c2=O)cc1,-0.3,-13.5,-3.5,2.8,-52.5,12.3
CCOc1ccc(CCNC(=O)CCc2nnc3ccc(N4CCCCC4)nn23)cc1OCC,0.3,0.2,7.1,0.7,.,-4.7
CN1C(=O)NC(c2cccc(F)c2)C2=C1CC(C)(C)CC2=O (stereo not given),-7.0,4.0,35.5*,1.3,.,1.6
Cc1cc(Cl)ccc1OCC(=O)NNC(=O)c1cnccn1,6.4,4.4,3.1,-5.1,3.8,10.2
O=C(CN1C(=O)c2ccccc2S1(=O)=O)Nc1ncc(Cl)cc1Cl,57.4*,.,.,.,.,10.5
CC1=CC(=C(C#N)c2nc3ccccc3s2)C=C(C)N1CC1CCCO1 (stereo not given),3.6,-4.4,-5.3,-35.8*,155.2*,-12.3
O=C(CN1C(=O)c2ccccc2S1(=O)=O)Nc1ncccn1,9.9,9.0,6.7,0.2,.,-1.3
Nc1c(C(=O)Nc2nc3ccccc3s2)sc2nc(-c3cccs3)ccc12,-5.2,-2.5,24.8,-46.2*,35.1,9.8
O=C(c1cccc(Cl)c1)N1CCC2CC1c1cc(-c3ccccc3)ccc12 (stereo not given),.,.,.,.,.,-2.7
CCn1cc(C(=O)N(C)CC(OC)OC)c(=O)c2cc(S(=O)(=O)N3CCOCC3)ccc21,3.4,-2.7,-2.8,-2.7,.,-9.2
CN1C2C=C3C(C#N)=C(N)C(C#N)(C#N)[C@@H](c4ccsc4)[C@@H]3C1CC2 (stereo not given in full),12.2,30.3,22.3,-4.5,-4.1,.
N=c1c(C(=O)NCC2CCCO2)cc2c(=O)n3ccccc3nc2n1Cc1cccnc1 (stereo not given),10.4,33.9,36.5*,-44.4*,-18.6,-13.9
Cc1cc2ccccc2n1CCNC(=O)C(C)Oc1ccccc1 (stereo not given),10.6,13.2,15.1,-2.1,1.5,24.5*
CCOc1ccc(CC(=O)NCc2ccc3c(c2)cc(C)n3C)cc1,11.0,4.7,1.2,-4.1,-10.6,-2.5
O=C(NCCc1ccccc1F)C1CCCN1S(=O)(=O)c1ccc2ccccc2c1 (stereo not given),2.3,1.5,39.5*,2.3,-5.5,-0.3
CCCn1cc(C(=O)N(C)C2CCCN(Cc3ccccc3F)C2)c(C)n1 (stereo not given),-4.3,3.3,3.9,2.5,.,-1.3
CCCCc1cc(=O)oc2cc(OCC(=O)Nc3ccccn3)ccc12,-1.6,6.3,7.5,.,.,-0.2
O=C(O)c1cccc(-n2cccc2/C=C2/NC(=O)N(c3ccc(Cl)cc3)C2=O)c1,.,.,.,.,94.7*,-12.1
COc1ccc(/C=C2\CCCc3c2nc2ccccc2c3C(=O)OCC(=O)c2c(N)n(C)c(=O)n(C)c2=O)cc1,100.9*,39.2,41.1*,-0.5,1.6,.
COc1ccccc1N1CCN(S(=O)(=O)CCNC(=O)C2CC(=O)N(c3ccccc3)C2)CC1 (stereo not given),-5.2,15.1,4.6,0.4,.,3.2
N#Cc1cc(-c2ccccc2)nn1-c1ccccc1,-2.1,42.6*,45.1*,-9.4,-32.0,-1.0
CSCC(C)N1CCC(n2nccc2NC(=O)c2ccccc2C)CC1 (stereo not given),23.0,38.7,37.8*,-4.6,.,-4.8
O=c1c(-c2ccco2)[n+]([O-])c2ccccc2n1OCc1ccccc1,37.6*,15.9,30.5*,-6.5,-30.1,-6.7
Cc1ccccc1NC(=O)CN1C(=O)S/C(=C\c2ccc(-c3cc(C(=O)O)ccc3C)o2)C1=O,.,.,.,-53.9*,-68.1,-1.0
CNC(=O)Nc1ccc2nc(C)oc2c1,1.9,8.9,5.6,1.1,0.6,12.5
CCOc1c2ccc(C(=O)NCc3cc(C(F)(F)F)cc(C(F)(F)F)c3)cc2nn1CCOC,-2.0,-1.0,-0.6,0.8,-7.0,3.0
Nc1nc(-c2ccccc2)[nH]c(=O)c1N,18.0,12.4,12.5,-26.2*,20.7,-5.8
CCc1ccc(NC(=O)c2ccc3ncsc3c2)cc1,.,.,.,-0.3,146.0*,.
